# From PubChem BioAssay
# pS6 MEF inh – Acumen qHTS Assay for Inhibitors of the mTORC1 Signaling Pathway in MEF (Tsc2-/-, p53-/-) Cells: Sytravon. Potency, µM (doses to about 38.3 µM), for the others: top-dose activity change, negative = inhibition, most hits filed as inhibitors. Tsc2-/- p53-/- MEF, phospho-rpS6 immunofluorescence/PI, 24 h. AID 493208, 2011. 0.78% of 44,000 active;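 note: plate controls were DMSO for no effect and rapamycin for full effect; nearly all actives have a fitted effect of over 50% in size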
#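 Compounds act on Tsc2-/-, p53-/- fibroblasts carrying an empty vector for 24 h before fixation and dual staining for phospho-S6 and DNA (propidium iodide). Values are percentages of cells above a rapamycin-defined pS6/PI threshold.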
# p53null 39C kill – qHTS Screen for Compounds that Selectively Target Cancer Cells with p53 Mutations: Cytotoxicity of p53 Null Cells at the Nonpermissive Temperature; H1299 p53-null (neo) cells, 39C, ATPlite viability, 24 h; Potency, µM (highest dose often 46.1 µM), for inactives: at the top dose activity, negative = cell killing, actives largely listed as cytotoxic; 0.97% of 55,000 active; AID 904, 2007;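 note: 0% = DMSO only and -100% = full killing by 100 µM tamoxifen; nearly all actives have a fitted effect of over 50% in size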
#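 Temperature-shift cytotoxicity format: compound titrations on p53-null or A138V-expressing H1299 cells held 24 hr at 39C, cell ATP then measured, AC50 from Hill model.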
# S16 viability – Cell viability qHTS assay in S16 Pmp22-F2sN cells. S16 Pmp22-F2sN Schwann cells viability, CellTiter-Glo, 24 h. Potency, µM (doses to about 57.5 µM), without a hit: at the top dose activity change, negative = cytotoxicity, hits mostly cytotoxic. 0.48% of 43,000 active. AID 1508642, 2021; note: nearly all actives have a fitted effect of over 65% in size
#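 Seed 500-1,000 S16 Pmp22-F2sN cells per well in phenol-red-free DMEM with 10% heat-inactivated FBS; pin-add 23 nL compound; incubate 24 h at 37C; add CellTiter-Glo, wait 15 min protected from light; read luminescence.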
# PMP22 txn prim – Cell-based coincidence reporter assay to measure PMP22 gene transcription in S16 Pmp22-F2sN cells - Primary screen. S16 Pmp22-F2sN Schwann cells (luciferase reporters placed in the Pmp22 gene), FLuc/NLuc coincidence luminescence, 24 h. Potency, µM (titrated, usually from 57.5 µM), for the others: top-dose activity change, negative = inhibition, usual class: inhibitors. 2% of 43,000 active. AID 1508649, 2021; active = clear falling dose curves in both reporters; inconclusive = both reporters move, but less clearly or upward; inactive = either reporter flat; the % is the NLuc reporter signal
#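 Transcriptional readout in edited S16(c9) cells: two luciferases reported from the Pmp22 locus, measured in turn after 24 h compound incubation.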
# SKOV3 invasion – Primary qHTS assay for Inhibitors of ovarian cancer metastasis using an organotypic tumor microenvironment (TME) model. SKOV3ip1-GFP adhesion/invasion on 3D omental model, fluorescence. 0.1% of 46,000 active. AID 1963576, 2024. Potency, µM (highest dose often 45.8 µM), inactives show at the top dose activity change, negative = inhibition, hits mostly inhibitors;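 note: plate controls were DMSO wells for no effect and tomatine positive control wells for full effect; nearly all actives have a fitted effect of over 65% in size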
#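 qHTS, 4-pt dose (0.36-46 umol/L); SKOV3ip1-GFP, 1,200 cells/well, no FBS; primary omental fibroblast/mesothelial co-culture 48 h pre-grown; 2 h RT + 16 h 37 C; PBS wash, 4% PFA; GFP count 488/509 nm.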
# p53null 32C kill – qHTS Screen for Compounds that Selectively Target Cancer Cells with p53 Mutations: Cytotoxicity of p53 Null Cells at the Permissive Temperature. H1299-neo p53 null cells, ATP luminescence, 24 h, 32C. Potency, µM (titrated, usually from 46.1 µM), inactives show top-dose activity change, negative = cytotoxicity, actives largely listed as cytotoxic. 0.62% of 55,000 active. AID 903, 2007;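 note: 0% = DMSO only and -100% = full killing by 100 µM tamoxifen; nearly all actives have a fitted effect of over 55% in size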
#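 Cytotoxicity: H1299-neo (no p53), 32C, 24 h treatment. Concentrations up to 46 uM. Readout cellular ATP, luminescence. Normalization to DMSO basal and tamoxifen 100 uM maximal kill.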
# Active calls of the source: *; i = inactive; ? = inconclusive; . = no result shown. Only some compounds are listed: those with a hit (about 3.1% of all), similar ones and a draw of the others. Unless noted, calls come from the whole dose curve; as a rule, active = well fitted curve in the direction sought with a large enough effect; inconclusive = small, poorly fitted or top-dose-only effect, or another doubt; inactive = no such curve, though single readings can be large; an effect the other way counts as inactive or inconclusive. Unless noted, % is set by controls: 0 for no effect and ±100 for the full control effect; potency is the fitted concentration of half-maximal effect.
SMILES,pS6 MEF inh,p53null 39C kill,S16 viability,PMP22 txn prim,SKOV3 invasion,p53null 32C kill
c1ccc(CSc2ccc(-c3ccco3)nn2)cc1,.,?,.,.,.,11.2µM*
O=C(C1CC1)N1CCc2cc(Br)cc(S(=O)(=O)Nc3ccc(C(F)(F)F)cc3)c21,?,15.8µM*,8.0%,?,i,?
Cc1cc(OCC(=O)Nc2cc(-c3nc4ccccc4[nH]3)ccc2C)ccc1Cl,14.7µM*,?,-10.5%,-53.1%,i,?
CCN1CCN(c2cc(C)c3cc(NC(=O)/C=C/c4cccc(Cl)c4)ccc3n2)CC1,?,15.8µM*,?,?,?,?
Cc1nc(NC(=O)N2CCC[C@@H]2C(N)=O)sc1-c1csc(C(C)(C)C)n1,.,.,.,.,3.4%,.
C[C@@H](O[C@H]1OCCN(Cc2n[nH]c(=O)[nH]2)[C@@H]1c1ccc(F)cc1)c1cc(C(F)(F)F)cc(C(F)(F)F)c1,.,.,.,.,-12.0%,.
COc1ccc(Nc2c3c(nc4ccc(NC(=O)/C=C/c5cc(OC)c(OC)c(OC)c5)cc24)CCCC3)cc1OC,2.07µM*,7.08µM*,11.2µM*,?,-8.8%,12.6µM*
CCOc1ccc(S(=O)(=O)N(C(=O)c2ccncc2)c2ccc3oc(C)c(C(=O)OC)c3c2)cc1,5.21µM*,?,?,?,i,41.9%
Cc1ccc(NC(=O)c2cccc(C(C)(C)C#N)c2)cc1Nc1ccc2ncn(C)c(=O)c2c1,.,.,.,.,55.3%,.
Cc1ccc(C)c(NC(=O)Cn2nnc(C(=O)NCc3ccccc3Cl)c2N)c1,-3.8%,7.9%,14.1µM*,?,?,7.4%
COc1ccc2oc(=O)c(C(=O)Nc3cccc(C(=O)O)c3)cc2c1,0.7%,7.94µM*,4.6%,8.7%,6.0%,10µM*
NC1=N[C@@]2(c3cc(NC(=O)c4ccc(F)cn4)ccc3F)COC[C@@H]2CS1,.,.,.,.,-4.3%,.
COc1ccc(F)cc1S(=O)(=O)NCC(c1ccco1)S(=O)(=O)c1cccs1 (stereo unspecified),-11.8%,-29.3%,12.6µM*,9.46µM*,8.7%,7.1%
Cc1ccc(C2=CC(c3ccccc3C)n3c(nc4ccccc43)N2)cc1 (stereo unspecified),-7.0%,?,?,?,7.9%,1.26µM*
CCN(C(=O)c1ccco1)c1nnc(-c2ccc(OC)cc2)s1,.,12.6µM*,.,.,.,?
COc1ccc(CCN2CCC(CNC(=O)c3cnn(-c4ccccc4)c3C3CCN(C(=O)OC(C)(C)C)CC3)CC2)cc1,6.7%,-9.7%,?,?,?,15.8%
CCOc1ccc(-c2nc3c(C#N)c[nH]n3c2NC2CCCCC2)cc1,1.5%,7.2%,-22.7%,?,0.5%,7.9%
C[C@@H]1C(=O)O[C@H]2CC34[C@H]5C[C@@H](C(C)(C)C)C36[C@H](OC(=O)[C@@H]6O)O[C@@]4(C(=O)O5)[C@]21O (stereo partly specified),.,.,.,.,8.3%,.
O=S(=O)(c1ccccc1)n1nc(-c2ccccc2)nc1NCc1ccc(Cl)cc1,-0.1%,-11.0%,2.9%,-34.7%,i,9.2%
CN(C)CCOc1ccc(C(=C(CCCl)c2ccccc2)c2ccccc2)cc1,.,.,.,.,5.1%,.
